Results reported in ChEMBL document CHEMBL1157539, “Thousands of chemical starting points for antimalarial lead identification” (Nature, 2010).

Columns and labels:
Type in all cases: functional
Plasmodium falciparum [1] = experiment: GSK_TCMDC: Inhibition of Plasmodium falciparum 3D7 in whole red blood cells, using parasite LDH activity as an index of growth. Test compounds present at 2uM
Plasmodium falciparum [2] = experiment: GSK_TCMDC: Inhibition of Plasmodium falciparum Dd2 in whole red blood cells, using parasite LDH activity as an index of growth. Test compounds present at 2uM
HepG2 = experiment: GSK_TCMDC: Percent inhibition of human HepG2 cell line. Test compounds present at 10uM.

Row | SMILES | Inhibition (Plasmodium falciparum [1]) | Inhibition (Plasmodium falciparum [2]) | Inhibition (HepG2)
1 | CN1CC=C(c2c[nH]c3ccc(OCc4ccccc4)cc23)CC1 | 95% | 97% | 0%
2 | COc1cc(C=CC(=O)N2CCC(CN3CCC(c4c[nH]c5ccccc45)CC3)CC2)ccc1O | 82% | 25% | 11%
3 | COc1coc(C(=O)NC2CCN(CC3(c4ccc(Cl)cc4)CCC3)CC2)c1OC | 96% | 96% | 2%
4 | Cc1[nH]c2cc(Cl)ccc2c1C1=CCN(CCN2CCOc3c(Br)cccc3C2=O)CC1.Cl | 90% | 58% | 1%
